Test results reported in PubChem BioAssay (NCI).
Compounds without any hit were thinned out: in the full panel of roughly 79,000, 15% have a hit. A number with no mark means an inactive call. Calls of active or inactive are those of the source. No stated cut-off is given here; in the data, active means growth inhibition above about 70%; inactive means the rest.

Key:
[1] = NCI Yeast Anticancer Drug Screen. Data for the rad50 strain (AID 155);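 further: 0% = growth of vehicle-only cultures of the same strain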; settings: S. cerevisiae rad50 strain growth inhibition; at 50.0 µM; hits give high values
How it was run: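 Growth of the mutant yeast was measured after compound exposure and referenced to vehicle-treated cultures.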

[2] = NCI Yeast Anticancer Drug Screen. Data for the mec2-1 strain (AID 157); settings: S. cerevisiae mec2-1 strain, at 50.0 µM, hits give high values
How it was run: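 Cells of the genetically defined mec2-1 yeast strain are incubated with test compound. Inhibition of growth is calculated against vehicle-treated controls.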

[3] = NCI Yeast Anticancer Drug Screen. Data for the sgs1 mgt1 strain (AID 161);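 further: 0% = growth of cultures given vehicle only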; settings: S. cerevisiae sgs1 mgt1 strain, at 50.0 µM, hits give high values
How it was run: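 Read-out: growth inhibition vs vehicle controls. Cells: mutant yeast strain deficient in DNA damage repair.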

[4] = NCI Yeast Anticancer Drug Screen. Data for the cln2 rad14 strain (AID 165);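 further: 0% = growth equal to vehicle treated cultures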; settings: S. cerevisiae cln2 rad14 strain, at 50.0 µM, hits give high values
How it was run: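 The screen exposed genetically defined yeast (cln2 rad14) to test compounds and scored growth inhibition relative to vehicle-treated controls.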

[5] = NCI Yeast Anticancer Drug Screen. Data for the bub3 strain (AID 167); settings: S. cerevisiae bub3 mutant strain, at 50.0 µM, hits give high values
How it was run: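 Whole-cell yeast assay. The mutant strain was incubated with compounds, and growth inhibition was determined by comparison with vehicle-treated cells.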

[6] = NCI Yeast Anticancer Drug Screen. Data for the mlh1 rad18 strain (AID 175); settings: S. cerevisiae mlh1 rad18 strain growth inhibition; at 50.0 µM; hits give high values
How it was run: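 Compound-treated yeast growth, normalised to vehicle controls. Strain bears defined DNA repair mutations.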

Structure (SMILES)	growth inhibition [1]	growth inhibition [2]	growth inhibition [3]	growth inhibition [4]	growth inhibition [5]	growth inhibition [6]
COc1cc2nncc(Sc3cnnc4ccccc34)c2cc1OC	19.1%	29.6%	18.6%	13.3%	36%	35.6%
CN(C)c1nc(=NCc2ccncc2)ss1	-38.2%	8.45%	2%	-45.4%	5.85%	-16.8%
O=C(Nc1ccc([N+](=O)[O-])cc1)Oc1c(Cl)cc(Cl)c(Cl)c1[N+](=O)[O-]	43.6%	-18.7%	57.2%	25.6%	2.3%	60.4%
Fc1ccc2nncc(SCc3ccc(Cl)c(Cl)c3)c2c1	-1%	0.15%	3.8%	-11.2%	18.4%	-2.05%
CCN(CC)CCCC(C)NC1CCCc2cc3c(cc21)C(=O)c1ccccc1C3=O (configuration not stated)	34%	13.8%	38.1%	14.9%	-4.5%	33.1%
CC(c1ccccc1)c1ccc2ccccc2c1C(=O)O (configuration not stated)	39.8%	43.2%	42.6%	82% (active)	29.6%	64.8%
c1ccc2c(C3=NCCO3)cccc2c1	11.7%	9.7%	8.3%	-34.6%	4%	11.8%
Clc1ccc(C2N3CCCCC3[C@@H]3c4[nH]c5ccccc5c4CCN23)cc1 (some centres not stated)	-11.7%	-10.8%	-4.7%	-4.65%	0.3%	-8.5%
COC(=O)C12CC3CC(CC(C(=O)O)(C3)C1)C2	-10.2%	-7.95%	-4.8%	-3.2%	-1.65%	-14.8%
CSC1(C)C(=O)Nc2cc(C(F)(F)F)ccc21 (configuration not stated)	17.6%	1.5%	1.65%	17.4%	2%	3.4%
CN1C(=O)Cn2c(n[nH]c(=O)c2=O)-c2cc(Cl)ccc21	-22.4%	12.3%	10.3%	-36.5%	12.9%	6.2%
COC1/C=C/OC2(C)Oc3c(C)c(O)c4c(O)c(c(C5SCCS5)c(O)c4c3C2=O)NC(=O)/C(C)=C\C=C\C(C)C(O)C(C)C(O)C(C)C(O)C1C (configuration not stated)	5.15%	19.1%	-10.8%	4.85%	0%	36.9%
CC(=O)OC1/C=C(/C)CCC2OC2(C)CC2OC(=O)C3(CC3)C12 (configuration not stated)	0.85%	-20.5%	-2%	10.7%	1%	-7.2%
CCCCCOCC(O)CNCCNCC(O)COCCCCC (configuration not stated)	8%	0%	14.3%	-55.6%	-23.2%	0%
CC1(C)CC(=O)c2c([nH]c(=S)c(C#N)c2-c2ccc(Br)cc2)C1	-37.3%	-13.1%	-27.4%	-11.8%	-8.7%	-42.1%
COC(=O)C(=O)C(C(=O)C(=O)Nc1cc([N+](=O)[O-])ccc1[N+](=O)[O-])c1nc2ccc(C(=O)c3ccccc3)cc2[nH]c1=O (configuration not stated)	29.7%	15.8%	4.1%	-16.1%	40.6%	18.9%
COc1nc(C(=O)NNC(=O)c2nc(OC)c3ccccc3c2-c2ccccc2)c(-c2ccccc2)c2ccccc12	-6.9%	-5.8%	-19.2%	-8.7%	-17%	1.3%
CN(/N=C\c1ccc([N+](=O)[O-])cc1)C(=O)c1ccccc1	-6.85%	-4.15%	14.6%	-33.6%	19.4%	-7.35%
COc1ccc2cc3[n+](cc2c1O)CCc1cc2c(cc1-3)OCO2	6.75%	-22.8%	19%	20.6%	22.2%	22.9%

Structure (SMILES)	growth inhibition [1]	growth inhibition [2]	growth inhibition [3]	growth inhibition [4]	growth inhibition [5]	growth inhibition [6]
OCC1CCCC1	12.3%	-18.4%	-0.05%	-2.95%	-1.5%	9.7%
C=CC(=O)OCCCS(=O)(=O)[O-].C=CC(=O)OCCCS(=O)(=O)[O-].NC1CCCCC1N.[Pt+4]	3.05%	-7.75%	-4.25%	37.5%	14.1%	9.75%
CCCC(=O)NC(Nc1ccc(S(=O)(=O)Nc2nc(C)cc(C)n2)cc1)(C(F)(F)F)C(F)(F)F	-21.6%	-37.9%	-21.1%	13.2%	-3.7%	-21.4%
OCC1CCNCC1	22.1%	12.1%	0.1%	-1.15%	-3.2%	32.2%
CN1C(=O)C(O)CC1c1ccccc1C(F)(F)F (configuration not stated)	11.7%	4.2%	31.2%	17.9%	5.05%	-30.6%
COc1ccc(C(OC2OC(n3cnc4c(=S)nc(N)[nH]c43)CC2OC(C)=O)(c2ccccc2)c2ccc(OC)cc2)cc1 (configuration not stated)	17.9%	21.9%	11.2%	-54.4%	23.4%	24.4%
O=C1OCCOCCOCCOCCOCCOCCOC(=O)c2cccc1n2	28.9%	-0.7%	7%	13.3%	-0.35%	9.6%
CC(=O)n1nc(Cl)c2cccnc2c1=O	11.8%	-1.1%	4.3%	1.55%	-0.4%	8.85%
O=C1CC(c2ccccc2)C(c2ccccc2)C1 (configuration not stated)	6%	0.45%	4.2%	4.2%	-24.1%	-0.25%
O=C(NO)c1ccc(Cl)cc1Cl	57.9%	-0.8%	37.7%	-11.9%	18.6%	43.7%
CC(C)C1CCC2(C)C(CCC3C(C)(CO)CCCC32O)C1 (configuration not stated)	-17.2%	-6.85%	19.5%	1.45%	22.1%	10%
O=C1C2Cc3ccccc3CN2C(=O)N1CCN1CCOCC1 (configuration not stated)	7.25%	-21.8%	-4.15%	12.8%	3.25%	22.6%
O=C1NC(N2CCCC(CO)C2)=N/C1=C\c1cccs1 (configuration not stated)	8.1%	-6.8%	-3.4%	3.25%	-14.4%	-39.7%
O=C=Nc1cccc([N+](=O)[O-])c1	-0.65%	-5.7%	-0.75%	-5.05%	-27.9%	-40.5%
CC(C)(C)C(=O)c1ccc(-c2ccccc2)cc1	17.4%	-5.55%	-6.45%	-56.3%	6.7%	-2.1%
Cc1ccc(C2=C(Cl)C(=O)C(c3ccc(C)cc3)=C(Cl)C2=O)cc1	-15.8%	10.3%	-13.8%	-3.95%	-57.5%	-14.4%
O=C(COCC(=O)N/N=C/c1ccc(Cl)cc1Cl)N/N=C\c1cc(Cl)cc(Cl)c1	-21.1%	-1.65%	0.75%	37.2%	-1%	-12.2%
CN(C)Cc1cc(C(C)(C)C)cc(CN(C)C)c1O	-4%	-6.2%	-13%	-20.1%	-36.4%	-0.05%
